According to the supplement of paper PMC6135742:
Where a name gives a salt, the structure may show the parent alone. Over roughly 2,600 compounds, “total cell number (DAPI+ nuclei) relative to DMSO vehicle control” has its median near -1.4; the lowest 2% begin near -23. This excerpt belongs to a sample that is enriched for the lowest values.

What follows are compounds tested on jimpy (Plp1 jimpy) mouse iPSC-derived oligodendrocyte progenitor cells (assay: total cell number (DAPI+ nuclei) relative to DMSO vehicle control (SDs above negative control mean); higher = more surviving cells). Conditions: 10 µM; 3 days.
Description: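 Primary phenotypic screen of >3,000 bioactive compounds (Selleck L1700 and Sigma LO1280 libraries) at a single dose of 10 µM. Compounds were added to jimpy (Plp1 mutant) mouse iPSC-derived OPCs at the start of thyroid hormone-induced oligodendrocyte differentiation, one well per compound in 384-well plates. After 3 days cells were stained for MBP, Sox10 and DAPI and imaged with an Operetta system. MBP+ oligodendrocyte number and total cell number were expressed as the number of SDs above the mean of the DMSO negative control on the same plate (n=16 control wells per plate). Hits were defined as >=4 SD for oligodendrocytes and >=2 SD for total cells.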

Row | SMILES | total cell number
1 | CC[C@@]1(O)C(=O)OCc2c1cc1n(c2=O)Cc2cc3ccccc3nc2-1 [Camptothecin] | -22.6
2 | CC[C@@]1(O)C(=O)OCc2c1cc1n(c2=O)Cc2cc3ccccc3nc2-1 [(S)-(+)-Camptothecin] | -9.49
3 | CC1C2Cc3ccc(O)cc3C1(C)CCN2CC1CC1 (single isomer, unassigned; (+)) [(+)-Cyclazocine] | -1.89
4 | CC(C)C1CNC(C(=O)O)C1CC(=O)O (stereo unspecified) [Dihydrokainic acid] | -0.564
5 | Cc1cc([C@@H]2CCCN2C)on1 [ABT-418 hydrochloride] | -4.48
6 | Clc1ccc(N2CCN(Cc3c[nH]c4ncccc34)CC2)cc1 [L-745,870 hydrochloride] | -5.68
7 | COC[C@H]1OC(=O)c2coc3c2[C@@]1(C)C1=C(C3=O)C2CCC(=O)[C@@]2(C)C[C@H]1OC(C)=O (stereo partly specified) [Wortmannin from Penicillium funiculosum] | -3.09
8 | CC[C@@H]1/C=C/C=C/C[C@H](C)[C@H](O)[C@](C)(O)C(=O)[C@H](C)[C@@H](O)[C@H](C)C(=O)[C@H](C)[C@@H](O)[C@H](C)/C=C/C(=O)O[C@H]2[C@@H](C)[C@@H](CC1)O[C@@]1(CC[C@@H](C)[C@@H](C[C@H](C)O)O1)[C@@H]2C [Oligomycin A] | -27.5
9 | NC(Cc1cc(O)c(O)cc1O)C(=O)O (racemic) [6-Hydroxy-DL-DOPA] | -2.36
10 | O=c1ccc2[nH]cc(C3=CCNCC3)c2[nH]1 | 0.673
11 | CC1=NN=C(c2ccc(N)cc2)c2cc3c(cc2C1)OCO3 | -0.785
12 | CO[C@H]1CC[C@@H](O[C@H]2C[C@H]([C@]3(C)CC[C@]4(C[C@H](O)[C@@H](C)[C@@H]([C@@H](C)/C=C(\C)C(=O)[C@H](C)C[C@H](C)C(=O)O)O4)O3)O[C@]3(O[C@@H]([C@H]4O[C@@](O)(CO)[C@H](C)C[C@@H]4C)C[C@@H]3C)[C@@H]2C)O[C@@H]1C [Nanchangmycin] | -27.5
13 | COc1cc(C(O)CN)ccc1O (racemic) [(±)-Normetanephrine hydrochloride] | -1.67
14 | COc1cc2c(cc1OC)C1CC(=O)C(CC(C)C)CN1CC2 (stereo unspecified) [Tetrabenazine] | -0.277
15 | CC(N)C(O)c1ccc(O)c(O)c1 (single isomer, unassigned; (-)) [(-)-alpha-Methylnorepinephrine] | -0.161
16 | CCCCC/C=C\C/C=C\C/C=C\C/C=C\CCCC(=O)NCc1ccc(O)c(OC)c1 [Arvanil] | -8.09
